The text below walks through data of PubChem BioAssay (NCI).

Compounds without any hit were thinned out: in the full panel of roughly 83,000, 20% have a hit.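 Cell lines were cultured in 96-well plates, exposed to a single compound concentration, and assessed for percent growth 48 hours later.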 Unmarked numbers belong to inactive results. Calls of active or inactive are those of the source. Rule for the calls: active = growth percent below 10; inactive = the rest.

The test system of this experiment is HCT-15 colon. The experiment can be described thus: NCI-60 one-dose screen, 48 h (100 = growth as untreated, 0 = no growth, -100 = all killed). The following applies: 10 µM unless noted.
Take `COc1cc(C(=O)c2c(N)ncn2-c2ccccc2)cc(OC)c1OC`: the growth is 82.6%.

With `CCn1c2ccc(O)cc2c2c(C)c3c[n+](C(C)C)ccc3c(C)c21`, the growth is 67.7%.

Regarding `Cc1cc2nc(-c3c(-c4ccc(F)cc4)nc4sccn34)[nH]c2cc1C`, the growth was 93%.

Regarding `Oc1c(I)cc(-c2nc3ccccc3s2)cc1CN(Cc1ccccn1)Cc1ccccn1`, the growth was 22%.

On to `CC(C)(CO)N(CCO)CCO`, for which the growth is 99.7%.

Regarding `CC1(C)CC[C@]2(C(=O)N3CCOCC3)CC[C@]3(C)C(=CC[C@@H]4[C@@]5(C)C/C(=C/c6ccncc6)C(=O)C(C)(C)[C@@H]5CC[C@]43C)[C@@H]2C1`, the growth is 7.19% (active).

For the compound `Cc1cccc(NC(=O)CSc2nc3ccc([N+](=O)[O-])cc3[nH]2)c1`, the growth was 75.1%.

Consider `COc1ccc(-c2oc(=O)ccc2-c2cc(OC)c(OC)c(OC)c2)cc1O`, for which the growth was 27.1%.

For the compound `O=C(O)c1cccc(N/C=C/C(=O)c2cc3cc(Br)ccc3oc2=O)c1`, the growth was 93.2%.

As for `CC[C@H](C)[C@H](NC(=O)[C@H](CCCNC(=N)N)NC(=O)[C@H](Cc1c[nH]c2ccccc12)NC(=O)[C@@H](NC(=O)[C@H](CCCCN)NC(=O)[C@H](CCCCN)NC(=O)[C@@H](NC(=O)[C@@H](NC(=O)[C@@H](NC(=O)[C@H](CCCCN)NC(=O)[C@H](Cc1ccccc1)NC(=O)[C@H](CCCCN)NC(=O)[C@H](CCCCN)NC(=O)[C@H](Cc1ccccc1)NC(=O)[C@@H](NC(=O)[C@@H](N)CCCCN)[C@@H](C)CC)[C@@H](C)O)[C@@H](C)CC)[C@@H](C)CC)C(C)C)C(=O)N[C@@H](Cc1ccccc1)C(=O)NCC(=O)N[C@@H](CCCNC(=N)N)C(=O)N[C@@H](Cc1ccccc1)C(N)=O`, the growth is -43% (active).
